Screening data as filed in PubChem.
JMJD2A Tudor: inhibitors of human JMJD2A Tudor domain | O75164 | AlphaScreen JMJD2A-Tudor / H3K4me3 peptide binding | Potency, µM (highest dose often 114 µM), without a hit: at the highest dose activity change, negative = inhibition, hits mostly inhibitors | 390,000 tested, 4.4% active; also: % is scaled to controls: 0 for no effect and ±100 for the full control effect; nearly all actives have a fitted effect of over 50% in size
G9a inh: inhibitors of human histone lysine methyltransferase G9a; 350,000 tested, 8.8% active; G9a H3K9 monomethylation, AlphaScreen, 2 h; Potency, µM (top dose mostly 102 µM), inactives show at the highest dose activity, negative = inhibition, hits mostly inhibitors; also: % is scaled to controls: 0 for no effect and ±100 for the full control effect; nearly all actives have a fitted effect of over 75% in size
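Enzyme 20 nM + cpd, 15 min RT; add b-H3K9 pep 500 nM / SAM 20 uM; 2 h RT; anti-H3K9me1 Ab 0.5 ug/mL + SA donor / anti-rabbit acceptor beads 20 ug/mL each, 10 min; AlphaScreen read.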
L3MBTL1 block: L3MBTL1 (human) inhibition; 230,000 tested, 0.66% active; AID 485360; Potency, µM (series often up to 57.1 µM), for the others: at the top dose activity, negative = inhibition, hits mostly inhibitors; AlphaScreen L3MBTL1–H3K9me1 peptide binding; also: % is scaled to controls: 0 for no effect and ±100 for the full control effect; nearly all actives have a fitted effect of over 60% in size
Target sequence (Q9Y468 whole entry, looked up): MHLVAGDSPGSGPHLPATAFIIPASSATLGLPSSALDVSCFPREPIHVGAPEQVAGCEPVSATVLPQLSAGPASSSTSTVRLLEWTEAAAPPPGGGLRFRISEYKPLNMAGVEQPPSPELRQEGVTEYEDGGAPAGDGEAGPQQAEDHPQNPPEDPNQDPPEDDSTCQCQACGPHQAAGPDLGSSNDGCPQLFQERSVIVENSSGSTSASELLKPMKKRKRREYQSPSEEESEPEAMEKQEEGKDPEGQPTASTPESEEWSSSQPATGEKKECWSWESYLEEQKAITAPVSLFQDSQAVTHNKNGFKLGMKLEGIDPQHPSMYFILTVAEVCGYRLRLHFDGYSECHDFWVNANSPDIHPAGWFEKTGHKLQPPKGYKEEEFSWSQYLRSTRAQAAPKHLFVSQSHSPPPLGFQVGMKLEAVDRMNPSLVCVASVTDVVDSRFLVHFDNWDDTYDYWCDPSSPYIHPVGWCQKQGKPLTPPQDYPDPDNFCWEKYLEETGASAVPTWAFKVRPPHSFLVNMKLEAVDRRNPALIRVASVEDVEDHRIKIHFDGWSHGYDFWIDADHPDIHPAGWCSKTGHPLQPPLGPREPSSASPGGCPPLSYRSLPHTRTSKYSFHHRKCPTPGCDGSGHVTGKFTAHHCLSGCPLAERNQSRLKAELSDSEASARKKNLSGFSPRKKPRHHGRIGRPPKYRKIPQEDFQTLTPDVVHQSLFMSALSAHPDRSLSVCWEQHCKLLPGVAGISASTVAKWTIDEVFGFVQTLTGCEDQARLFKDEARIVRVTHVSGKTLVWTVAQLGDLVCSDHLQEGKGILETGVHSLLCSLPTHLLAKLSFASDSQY
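L3MBTL1 (50 nM) pre-complexed 30 min with biotinylated H3(1-15)K9me1 peptide (75 nM), then compounds added for 30 min at room temperature; AlphaScreen streptavidin donor/nickel chelate acceptor beads (10 ug/mL final) read after 30 min dark incubation.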
HP1b binding inh: blocks HP1-beta chromodomain binding to methylated histone tails. P83916. AlphaScreen HP1-beta / biotin-H3K9me3 peptide binding. Potency, µM (doses to about 114 µM), without a hit: top-dose activity change, negative = inhibition, hits mostly inhibitors. 390,000 tested, 0.56% active. AID 540317; also: nearly all actives have a fitted effect of over 70% in size
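AlphaScreen: HP1-beta (50 nM) preformed 30 min with biotin-H3(1-18)K9me3 peptide (50 nM) in PBS pH 7.4, 0.01% Tween-20. Compound added for 30 min at RT, then streptavidin donor/nickel chelate acceptor beads (10 ug/mL) for 30 min.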
BAZ2B inh: blocks human BAZ2B. Q9UIF8. AlphaScreen BAZ2B-H3K14Ac peptide displacement. 360,000 tested, 4.4% active. Potency, µM (series often up to 114 µM), without a hit: top-dose activity change, negative = inhibition, actives largely listed as inhibitors; also: % is scaled to controls: 0 for no effect and ±100 for the full control effect; nearly all actives have a fitted effect of over 60% in size
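Inhibition is scored as reduced AlphaScreen emission. The BAZ2B/b-H3(5-23)K14Ac complex (50 nM each) in PBS pH 7.4, 0.01% Tween-20 meets compound (up to 110 uM) for 30 min at RT before bead addition.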
Active calls of the source: *; [ ] = another dose, or the depositor's remark. Most compounds without a hit are left out; they make up all but 11% or so of the library. Calls follow the shape of the dose curve; as a rule, active = well fitted inhibition curve with a large enough effect; inconclusive = small, poorly fitted or top-dose-only effect; inactive = no such curve, though single readings can be large or run the other way. Potency is read from the fitted curve at half-maximal effect.

For COc1ccc(C2=CC3=C(Br)C(=O)C(C)(OC(=O)c4ccco4)C(=O)C3=CO2)cc1 (centres undefined) the results were JMJD2A Tudor 28.2µM*, G9a inh inconclusive, HP1b binding inh inconclusive and BAZ2B inh 44.7µM*.
For Cc1ccc(S(=O)(=O)N2CCN(c3nc(-c4cscn4)nc4ccccc34)CC2)cc1 the results were JMJD2A Tudor inconclusive and HP1b binding inh 22.6%.
For Cc1ccc(OCC(=O)OCC(=O)c2cccc([N+](=O)[O-])c2)cc1C the results were JMJD2A Tudor -8.2%, G9a inh inconclusive, HP1b binding inh 13.0% and BAZ2B inh -20.6%.
Screening Cc1nc(SCC(=O)Nc2ccc3[nH]c(=O)[nH]c3c2)nc(C)c1C returned JMJD2A Tudor inconclusive, L3MBTL1 block 1.4% and HP1b binding inh 32.1%.
Screening COc1ccc(Cn2c(SCc3ccc(C(=O)NCc4cccs4)cc3)nc3cccnc32)cc1 returned JMJD2A Tudor -19.6%, G9a inh -30.4%[59 µM], HP1b binding inh 29.8% and BAZ2B inh -9.8%.
Cc1cccc(NC(=O)NNC(=O)c2ccc(C)c([N+](=O)[O-])c2)c1 was read as JMJD2A Tudor -3.9%, L3MBTL1 block 1.3%, HP1b binding inh 41.7% and BAZ2B inh 0.9%.
For Cc1nn2c(=O)cc(COC(=O)c3cccc(NC(=O)COc4ccc(C)c(C)c4)c3)nc2s1 the results were JMJD2A Tudor -7.0%, G9a inh 30.6%[59 µM], HP1b binding inh 31.4% and BAZ2B inh -3.8%.
For O=C(c1ccc2c(=O)n(Cc3ccc(Cl)cc3)c(=S)[nH]c2c1)N1CCCC1 the results were JMJD2A Tudor -7.6%, G9a inh 30.9%[59 µM], HP1b binding inh 34.7% and BAZ2B inh -16.1%.
Screening COc1cc(/C=N/NC(=O)[C@H](Cc2c[nH]c3ccccc23)NC(=O)OCC(C)C)cc([N+](=O)[O-])c1O returned JMJD2A Tudor inconclusive, G9a inh inconclusive, L3MBTL1 block -3.3%, HP1b binding inh -16.7% and BAZ2B inh 39.8µM*.
Cc1cc(/C=N/N2CCN(C)CC2)c(C)n1-c1ccc(Cl)cc1 was read as JMJD2A Tudor 50.1µM*, G9a inh 44.7µM*, L3MBTL1 block inconclusive, HP1b binding inh inconclusive and BAZ2B inh inconclusive.
Screening COc1ccc(C2C(C(C)=O)=C(O)C(=O)N2CCCn2ccnc2)cc1OC (centres undefined) returned JMJD2A Tudor -9.7%, G9a inh 50.1µM*, L3MBTL1 block 0.8%, HP1b binding inh 24.5% and BAZ2B inh inconclusive.
Screening Cc1ccc(-c2nn(CC(=O)NN3CCOCC3)c(=O)c3ccccc23)cc1 returned JMJD2A Tudor 1.7%, G9a inh 10.2%, L3MBTL1 block 0.0%, HP1b binding inh 35.6% and BAZ2B inh 0.2%.
O=C(O)c1ccccc1NS(=O)(=O)c1ccc(NNC(=S)Nc2ccc(OC(F)F)cc2)c([N+](=O)[O-])c1 was read as JMJD2A Tudor 25.1µM*, G9a inh 10µM*, HP1b binding inh 10µM* and BAZ2B inh 7.94µM*.
Screening COc1ccc(-c2nc3ccccc3nc2-c2ccccc2)cc1OC returned JMJD2A Tudor 93.8%, G9a inh 144.3%, L3MBTL1 block 39.2%, HP1b binding inh 203.9% and BAZ2B inh 70.5%.
For O=c1c(-c2ccco2)[n+]([O-])c2ccccc2n1OCc1ccccc1 the results were JMJD2A Tudor 50.1µM*, G9a inh 6.31µM*, HP1b binding inh inconclusive and BAZ2B inh 28.9%.
`CC(C(=O)Nc1ccc2c(c1)OCO2)N1CCN(C)CC1` (centres undefined) gave JMJD2A Tudor 0.794µM*, G9a inh 14.1µM*, L3MBTL1 block 2.7%, HP1b binding inh 22.4µM* and BAZ2B inh 44.7µM*.
OC(COC(c1ccccc1)c1ccccc1)CN1CCCCC1 (centres undefined) was read as JMJD2A Tudor -1.3%, G9a inh -11.3%[59 µM], L3MBTL1 block -0.5%, HP1b binding inh 0.7% and BAZ2B inh -13.2%.
`CC(=O)C1=C(O)C(=O)N(c2ccc(O)cc2)C1c1cccc(F)c1` (centres undefined) gave JMJD2A Tudor -16.4%, G9a inh -20.2%, HP1b binding inh 17.3% and BAZ2B inh 4.7%.
For CC(=O)Nc1ccc(S(=O)(=O)Nc2nc3ccccc3nc2Nc2ccc(S(N)(=O)=O)cc2)cc1 the results were JMJD2A Tudor 0.0%, G9a inh 44.7µM*, L3MBTL1 block -0.3%, HP1b binding inh 32.8% and BAZ2B inh 9.4%.
O=C(CN1C(=O)S/C(=C\C=C\c2ccccc2)C1=O)N1CCCCC1 was read as JMJD2A Tudor -8.3%, G9a inh inconclusive, HP1b binding inh 33.3% and BAZ2B inh -20.0%.
Screening O=C(CCCn1c(=O)c2cccn2c2ccccc21)Nc1cccc(Cl)c1 returned JMJD2A Tudor -35.5%, G9a inh -45.4%[59 µM], HP1b binding inh -8.9% and BAZ2B inh inconclusive.
CCN1CCn2c3c(c4cc(C)ccc42)CCCC31 (centres undefined) was read as JMJD2A Tudor inconclusive, G9a inh 20µM*, L3MBTL1 block -19.6%, HP1b binding inh inconclusive and BAZ2B inh inconclusive.
For O=C(c1ccc([N+](=O)[O-])cc1)N1CCN(c2cccc3[nH]ccc23)CC1 the results were JMJD2A Tudor -24.3%, G9a inh 50.1µM*, L3MBTL1 block -8.4%, HP1b binding inh 15.2% and BAZ2B inh -24.6%.
`CCOc1cc(/C=C2\N=C(SCC)SC2=O)cc([N+](=O)[O-])c1OC(C)=O` gave JMJD2A Tudor inconclusive, G9a inh 10µM*, L3MBTL1 block -23.3%, HP1b binding inh inconclusive and BAZ2B inh 12.6µM*.
For O=C(c1cc2c(=O)n3ccccc3nc2s1)N1CCc2ccccc2C1 the results were G9a inh 39.8µM*, L3MBTL1 block 4.1% and BAZ2B inh -11.9%.
For CC(=O)N1CCc2c(sc3c2c(=O)n(-c2ccccc2)c(=O)n3CC(=O)Nc2ccccc2)C1 the results were JMJD2A Tudor 79.4µM*, G9a inh 5.7%[59 µM], HP1b binding inh 9.2% and BAZ2B inh -1.7%.
Screening CC1CCC(N2CCN(C(=O)c3ccccc3F)CC2)CC1 (centres undefined) returned JMJD2A Tudor 28.2µM*, G9a inh 15.8µM*, L3MBTL1 block -5.6%, HP1b binding inh inconclusive and BAZ2B inh 79.4µM*.
`N#CCSc1nc2c(cc1C#N)CCCC2` gave JMJD2A Tudor 9.0%, G9a inh 25.1µM*, L3MBTL1 block 9.3%, HP1b binding inh 42.3% and BAZ2B inh 7.8%.
For Cn1c(=O)n(Cc2ccccc2Cl)c(=O)c2c1[nH]c(=S)n2C the results were JMJD2A Tudor 12.6µM*, G9a inh 1.26µM*, HP1b binding inh inconclusive and BAZ2B inh inconclusive.
